Source: PubChem
This excerpt belongs to a sample that is enriched for hits.
G9a block = qHTS Assay for Inhibitors of Histone Lysine Methyltransferase G9a; AID 504332, 2011; Histone-lysine N-methyltransferase EHMT2 (Homo sapiens), Q96KQ7; G9a H3K9 monomethylation, AlphaScreen, 2 h; hit rate 8.8% among 350,000; Potency, µM (doses to about 102 µM), for the others: top-dose activity, negative = inhibition, most hits filed as inhibitors; further: on the % scale 0 is the no-effect control and ±100 the full control effect; nearly all actives have a fitted effect of over 75% in size
Target sequence (Q96KQ7 913-1193 limits assumed): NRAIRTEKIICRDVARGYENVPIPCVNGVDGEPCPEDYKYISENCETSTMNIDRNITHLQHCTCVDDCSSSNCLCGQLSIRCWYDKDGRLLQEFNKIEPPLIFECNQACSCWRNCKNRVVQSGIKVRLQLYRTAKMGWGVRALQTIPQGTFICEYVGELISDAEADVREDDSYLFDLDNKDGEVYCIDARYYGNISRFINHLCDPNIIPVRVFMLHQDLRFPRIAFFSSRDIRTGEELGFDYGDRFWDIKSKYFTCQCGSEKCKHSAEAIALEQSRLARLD
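Quantitative HTS format: methyltransferase activity on a biotin-tagged H3K9 peptide is measured by AlphaScreen, using a rabbit anti-monomethyl-H3K9 antibody with streptavidin donor and anti-IgG acceptor beads. Final levels are 20 nM enzyme, 500 nM peptide, 20 uM SAM; 2 h RT.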
12-LOX inh = Primary qHTS assay for inhibitors of human arachidonate 12S-lipoxygenase (ALOX12): Round 2. Polyunsaturated fatty acid lipoxygenase ALOX12 (Homo sapiens), P18054. purified 12hLO, xylenol orange hydroperoxide absorbance. Potency, µM (highest dose often 108 µM), without a hit: at the highest dose activity change, negative = inhibition, hits mostly inhibitors. hit rate 1.1% among 580,000. AID 1671190, 2021; further: on the % scale 0 is the no-effect control and ±100 the full control effect
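Purified human 12hLO (150 nM final) in 25 mM Hepes, 0.01% Triton X-100, pH 7.0 was preincubated 15 min at room temperature with compound. Then 40 uM arachidonic acid was added, 30 min. Hydroperoxide was read by Fe-XO absorbance ratio 573/405 nm.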
Sfp PPTase inh = qHTS Assay for Inhibitors of Bacillus subtilis Sfp phosphopantetheinyl transferase (PPTase). 4'-phosphopantetheinyl transferase ffp (Bacillus subtilis), Q9F4F7. Biochemical Sfp PPTase activity, qHTS. Potency, µM, for inactives: largest response in the series, negative = inhibition, most hits filed as inhibitors. hit rate 3.5% among 310,000;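 further: the enzyme is Sfp with the accession as filed and its product quenches rhodamine fluorescence; 0% = enzyme reaction without inhibitor and -100% = no enzyme wells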
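Fluorescence-quenching assay with 15 nM Sfp, 5 uM rhodamine-CoA and 12.5 uM BHQ-2-labelled ybbR peptide in pH 7.6 Hepes/MgCl2 buffer. Enzyme was pre-incubated with compound for 15 min at room temperature. Rate was taken from the 30-min fluorescence change (525/598 nm).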
GRP78 ERSR act = qHTS for Inducers of the Endoplasmic Reticulum Stress Response (ERSR) in Human Glioma: qHTS; U87-MG GRP78 promoter luciferase reporter, 16 h; hit rate 0.02% among 420,000; Potency, µM, for the others: at the top dose activation, usual class: activators; further: series mostly up to about 76 µM; % of control where 0% means no effect; nearly all actives have a fitted effect of over 35% in size
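Stably transfected U87-MG human glioma cells carrying a GRP78-based luminescent sensor were seeded at 1000 cells/well, pin-dosed with compounds and incubated 16 h. Luciferase reagent was then added, and end-point luminescence was read after 10 min at room temperature.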
VDR inhibitor = Inhibitors of the vitamin D receptor (VDR): qHTS | AID 504847, 2011 | Potency, µM, without a hit: max response, negative = inhibition, hits mostly inhibitors | hit rate 0.93% among 400,000 | VDR-SRC2-3 peptide fluorescence polarization, 2 h | Vitamin D3 receptor (Homo sapiens), P11473; further: on the % scale 0 is the no-effect control and ±100 the full control effect
Target sequence (P11473 whole entry, looked up): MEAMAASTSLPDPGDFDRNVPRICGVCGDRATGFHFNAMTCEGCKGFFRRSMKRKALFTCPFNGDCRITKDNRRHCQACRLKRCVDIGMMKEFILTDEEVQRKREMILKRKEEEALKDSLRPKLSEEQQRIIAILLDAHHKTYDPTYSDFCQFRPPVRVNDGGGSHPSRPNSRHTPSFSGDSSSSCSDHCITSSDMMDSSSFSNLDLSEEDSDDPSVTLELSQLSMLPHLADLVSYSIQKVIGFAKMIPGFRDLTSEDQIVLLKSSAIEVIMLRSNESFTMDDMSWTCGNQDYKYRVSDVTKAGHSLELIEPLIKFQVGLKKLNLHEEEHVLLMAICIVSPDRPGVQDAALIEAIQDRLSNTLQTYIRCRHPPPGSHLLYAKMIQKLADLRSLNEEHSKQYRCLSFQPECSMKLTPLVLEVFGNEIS
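Fluorescence polarization assay measuring small-molecule disruption of VDR binding to the coregulator peptide SRC2-3. Compounds were pin-transferred (23 nl) into the reagent mix and incubated 2 h at room temperature before reading.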
Numbers without * were called inactive; ? = inconclusive; nt = not tested or not shown; [ ] = remark or other dose. The call rests on the fitted dose curve; in most records, active means well fitted curve in the direction sought with a large enough effect; inconclusive means small, poorly fitted or top-dose-only effect, or another doubt; inactive means no such curve, though single readings can be large; an effect the other way counts as inactive or inconclusive. Potency means the concentration at half of the fitted maximal effect.

SMILES	G9a block	12-LOX inh	Sfp PPTase inh	GRP78 ERSR act	VDR inhibitor
CC(=O)[C@@H]1[C@@H](C(=O)c2ccc(C)cc2)[C@]2(C(=O)Nc3ccccc32)[C@H]2C=Cc3cc(F)ccc3N12	?	8%	4µM*	-4%	-8%
Cc1cccc(C)c1Nc1nnc(SCc2nc3ccccc3s2)s1	8.9µM*	3%	?	2%	-12%
COc1cc(CNc2ccc(N3CCCC3)cc2)cc(Cl)c1OC	3.5µM*	?	14µM*	-9%	5.6µM*
O=C(c1ccccc1)c1coc2ccc(O)c(Cl)c12	?	?	?	14%	12%
Fc1ccc(CN2CCN(C(c3ccccc3)c3ccccc3)CC2)cc1	32µM*	-29%	-26%	-1%	-3%
Cc1nnc(SCC(=O)Nc2ccccc2NC(=O)CSc2nnc(C)s2)s1	-1%[59 µM]	90%	17%	-5%	2%
CCOC(=O)CCCCCCN	nt	8%	nt	nt	nt
COc1cccc(C2C=C(c3ccc(C)c(C)c3)Nc3nnnn32)c1OC (configuration not stated)	-6%[59 µM]	-25%	nt	5%	12%
CC1CCCCC1NCc1cccc([N+](=O)[O-])c1 (configuration not stated)	18µM*	-13%	-12%	6%	-13%
O=C(/C=C/c1ccc(F)cc1)c1ccc(N2CCOCC2)cc1	3%	9%	8%	-1%	-11%
Cn1c(=O)nc2n(Cc3ccccc3)c3ccccc3cc-2c1=O	8.9µM*	?	-27%	-3%	-18%
CC(O)CNCCNCc1cccs1 (configuration not stated)	5.6µM*	-8%	-6%	-3%	2%
CSC1=NC2(CCCCC2)C2=C(CCCC2)N1	45µM*	?	11%	0%	1%
COc1ccc(N2CC(C(=O)N3CCC(c4nc5ccccc5[nH]4)CC3)CC2=O)cc1 (configuration not stated)	-18%	2%	nt	-5%	-13%
Cc1ccc2cc(CCC(=O)N3CCOCC3)c(=O)[nH]c2c1	nt	11%	nt	nt	nt
CCOc1ccc(Nc2nc(N)c([N+](=O)[O-])c(N3CCN(C)CC3)n2)cc1	79µM*	2%	12%	-1%	-7%
CN1/C(=C/C(=O)CSc2ccccc2C(=O)O)C(C)(C)c2ccccc21	?	6%	89µM*	2%	-7%
CCN(CC(=O)Nc1c(F)cccc1F)C(=O)/C=C/c1ccc2ccccc2n1	7.1µM*	32µM*	nt	-3%	-6%
CCN(C(=O)c1ccco1)c1nc(-c2ccc(C)cc2)cs1	nt	8%	nt	nt	nt
Cc1onc(-c2ccccc2)c1C(=O)NCc1ccc2c(c1)OCO2	?	2%	-1%	-1%	9%
CC(C)CN1C(=O)C2(CC(=O)Nc3c2cnn3Cc2ccccc2Cl)c2ccccc21 (configuration not stated)	nt	-13%	nt	nt	nt
COC(Cn1c2c(c3cc(C)ccc31)CCCC2NCc1ccccc1)OC (configuration not stated)	45µM*	0%	-13%	-7%	-12%
N#Cc1ccccc1CN1CCN(c2oc(C3CC3)nc2C#N)CC1	nt	12%	nt	nt	nt
CCCCCCCCCCCCS(=O)CC(Cl)CO (configuration not stated)	nt	0%	nt	nt	nt
Cc1cc(C(=O)Nc2ccccc2C#N)cs1	nt	-2%	nt	nt	nt
SMILES	G9a block	12-LOX inh	Sfp PPTase inh	GRP78 ERSR act	VDR inhibitor
COc1ccc(NC(=O)c2cc(-c3ccco3)nc3ccccc23)cc1S(=O)(=O)N1CCOCC1	nt	-3%	5µM*	-3%	28µM*
Cc1ccc(S(=O)(=O)Nc2ccc(Cl)cc2O)cc1	nt	28µM*	nt	nt	nt
COc1ccc(N2C(=S)NC(C)(C)CC2(C)c2ccc(OC(C)=O)cc2OC(C)=O)cc1 (configuration not stated)	79µM*	?	9%	-6%	-10%
CCOc1cc(CNc2ccc3cn[nH]c3c2)ccc1OC	28µM*	1%	-13%	0%	-8%
C=CCN(Cc1cccs1)C(=O)CCc1ccco1	nt	-43%	nt	nt	nt
Cc1cccc(OCCC(=O)OCC(=O)c2cc3ccccc3o2)c1	nt	50µM*	nt	nt	nt
CCSc1nnc(NC(=O)C2Cc3ccccc3CN2C(=O)c2ccco2)s1 (configuration not stated)	?	-14%	40µM*	0%	-13%
COc1ccc(CNC(=O)c2ccc3c(c2)CCN3S(=O)(=O)c2ccc(C)cc2)cc1	7%[59 µM]	-12%	nt	-2%	5%
O=[N+]([O-])c1ccc(Cl)c(/C=N/n2c(-c3cccnc3)n[nH]c2=S)c1	5.6µM*	nt	8%	nt	nt
CC(C)(C)C1CCC2(CC1)NC(=S)N(c1ccccc1)N2 (configuration not stated)	7.9µM*	-12%	?	1%	?
C[N+](C)(C)c1ccc(/C=N/N=C/c2ccccc2)cc1	nt	11µM*	nt	nt	nt
CCCCCCCCCCCCCCCCCC(=O)OCC(C)O (configuration not stated)	25µM*	nt	-11%	-6%	-2%
O=C(c1ccc(F)cc1)[C@@H]1[C@@H](C(=O)c2ccccc2)[C@@]2(C(=O)Nc3ccccc32)[C@H]2c3ccccc3C=CN12	7.1µM*	nt	2%	nt	nt
O=C(O)CSc1sc(=S)sc1SCC(=O)O	45µM*	?	79µM*	-4%	6%
COc1ccccc1CCNC(=O)Nc1cccc(CN2CCOC2=O)c1	nt	32%	nt	nt	nt
Cc1ccc(C)c(NC(=O)COc2coc(CN3CCc4ccccc43)cc2=O)c1	?	?	nt	-1%	-7%
CCc1cc(=O)n(CC(=O)Nc2cccc(OC)c2)c(-c2ccccc2)n1	nt	36%	nt	nt	nt
CN1CCN(CC(=O)Nc2cc(N(C)C)nc3ccccc23)CC1	50µM*	1%	-13%	-6%	-4%
O=c1oc2ccccc2n1CCn1c2ccccc2c2nc3ccccc3nc21	20µM*	44%	15%	-1%	6%
CCCCCC(=O)NC(=S)Nc1ccc(N2CCOCC2)cc1	3.5µM*	?	-16%	0%	-19%
